According to PubChem BioAssay (EPA / NIEHS):
“And” between values parts separate entries of the source, which are not always exact repeats. Equal entries are not always repeated. Results filed as inconclusive are left out. The source holds several records for some structures; these can differ, active in one and inactive in another. The source made the active and inactive calls. The calls were made as follows, unless noted: active = hit-call score of the fitted dose curve at least 0.9, where 1 is the maximum; inactive = score below 0.9.

Legend:
[1] = target: human RAR-related Orphan Receptor gamma (RORg), RORC (gene 6097) (UniProt P51449); test: ATG_RORg_TRANS: Attagene TRANS-FACTORIAL HepG2 Assay for human RAR-related Orphan Receptor gamma (RORg) (AID 2283011; active = hit-call score of the fitted dose curve at least 0.9, where 1 is the maximum;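 as to AC50: potency for induction of reporter transcripts above DMSO so activators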)
Chain of human RAR-related Orphan Receptor gamma (RORg), RORC (gene 6097) (P51449 whole entry, looked up, the tested form may be a part): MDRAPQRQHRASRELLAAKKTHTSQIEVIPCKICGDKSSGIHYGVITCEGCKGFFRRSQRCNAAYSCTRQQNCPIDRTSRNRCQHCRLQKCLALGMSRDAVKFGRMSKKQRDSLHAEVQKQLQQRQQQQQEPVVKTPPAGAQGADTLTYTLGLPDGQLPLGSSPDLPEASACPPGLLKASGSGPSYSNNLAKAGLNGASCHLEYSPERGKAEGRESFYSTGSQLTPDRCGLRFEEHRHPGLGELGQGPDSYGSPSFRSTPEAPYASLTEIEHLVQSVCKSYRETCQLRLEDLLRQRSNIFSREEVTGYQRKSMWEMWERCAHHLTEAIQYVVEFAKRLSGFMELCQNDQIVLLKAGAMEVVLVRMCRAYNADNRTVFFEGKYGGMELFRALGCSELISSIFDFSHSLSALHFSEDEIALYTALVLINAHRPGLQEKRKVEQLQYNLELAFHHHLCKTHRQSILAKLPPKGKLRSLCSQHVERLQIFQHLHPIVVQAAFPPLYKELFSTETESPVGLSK
In short: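 Transient MRTU transfection of HepG2 (TRANS format, exogenous NR-Gal4 chimera). 24 h dosing. Total RNA → oligo(dT) RT → PCR → 6-FAM labelling → HpaI cut → CE. Gain vs DMSO.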

[2] = target: Retinoic acid receptor RXR-alpha (Homo sapiens) (UniProt P19793); test: ATG_RXRa_TRANS: Attagene TRANS-FACTORIAL HepG2 Assay for human Retinoid X Receptor alpha (RXRa) (AID 2283012; active = hit-call score of the fitted dose curve at least 0.9, where 1 is the maximum)
Chain of Retinoic acid receptor RXR-alpha (Homo sapiens) (P19793 whole entry, looked up, the tested form may be a part): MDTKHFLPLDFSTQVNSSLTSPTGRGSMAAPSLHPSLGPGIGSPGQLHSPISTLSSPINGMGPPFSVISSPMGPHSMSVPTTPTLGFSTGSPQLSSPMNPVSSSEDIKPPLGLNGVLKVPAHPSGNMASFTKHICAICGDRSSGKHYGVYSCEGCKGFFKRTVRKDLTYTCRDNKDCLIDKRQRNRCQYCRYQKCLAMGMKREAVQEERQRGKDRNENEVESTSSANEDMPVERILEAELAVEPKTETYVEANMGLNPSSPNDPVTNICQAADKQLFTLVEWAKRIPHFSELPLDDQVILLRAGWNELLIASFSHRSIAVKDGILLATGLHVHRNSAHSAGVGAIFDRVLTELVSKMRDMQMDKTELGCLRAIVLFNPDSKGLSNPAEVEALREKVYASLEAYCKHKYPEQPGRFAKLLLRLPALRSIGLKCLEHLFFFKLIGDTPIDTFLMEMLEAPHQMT
In short: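 Transient transfection of human HepG2 with multiple GAL4-UAS reporter constructs; 24 h compound exposure; total RNA isolated, reverse-transcribed, PCR-amplified, 6-FAM labelled, HpaI-cut, resolved by capillary electrophoresis. Positive-direction fit versus DMSO.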

[3] = target: human Retinoid X Receptor beta (RXRb), RXRB (gene 6257) (UniProt P28702); test: ATG_RXRb_TRANS: Attagene TRANS-FACTORIAL HepG2 Assay for human Retinoid X Receptor beta (RXRb) (AID 2283013; active = hit-call score of the fitted dose curve at least 0.9, where 1 is the maximum)
Chain of human Retinoid X Receptor beta (RXRb), RXRB (gene 6257) (P28702 whole entry, looked up, the tested form may be a part): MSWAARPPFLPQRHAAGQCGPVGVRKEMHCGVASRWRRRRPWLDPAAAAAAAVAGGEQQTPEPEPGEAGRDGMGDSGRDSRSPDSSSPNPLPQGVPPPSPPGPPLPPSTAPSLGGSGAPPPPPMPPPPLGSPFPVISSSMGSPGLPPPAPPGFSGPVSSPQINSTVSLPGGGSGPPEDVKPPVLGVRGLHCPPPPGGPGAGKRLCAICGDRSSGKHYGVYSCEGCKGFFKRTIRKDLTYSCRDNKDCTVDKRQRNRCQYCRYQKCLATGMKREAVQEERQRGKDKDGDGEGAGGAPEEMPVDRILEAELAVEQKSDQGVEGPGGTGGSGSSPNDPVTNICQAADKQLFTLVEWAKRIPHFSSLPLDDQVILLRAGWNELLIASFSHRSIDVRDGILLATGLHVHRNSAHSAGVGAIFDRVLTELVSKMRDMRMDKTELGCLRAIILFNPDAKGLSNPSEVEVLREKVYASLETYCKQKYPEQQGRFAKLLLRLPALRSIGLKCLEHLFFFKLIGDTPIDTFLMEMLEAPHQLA
In short: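 Transfect HepG2 with GAL4-UAS multi-reporter constructs (chimeric NR-Gal4, TRANS format); dose compound 24 h; isolate RNA, RT-PCR, FAM primer extension, HpaI digest; quantify by capillary electrophoresis; positive direction vs DMSO.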

[4] = read-out: E-selectin (Homo sapiens) (UniProt P16581); test: BSK_3C_Eselectin: BioMAP Diversity Plus: 3C Assay for Eselectin Biomarker Activity (AID 2283015); conditions: primary human endothelial cells (HUVEC); actives raise or lower the signal
In short: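 HUVEC, 3C stimulation; compound exposure 24 h; E-selectin by ELISA; gain- or loss-of-signal fitted bidirectionally vs DMSO baseline.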

[5] = read-out: Interleukin-1 alpha (IL1a), IL1A (gene 3552); test: BSK_BE3C_IL1a: BioMAP Diversity Plus: BE3C Assay for Interleukin-1 alpha (IL1a) Biomarker Activity (AID 2283016); conditions: primary human bronchial epithelial cells; actives raise or lower the signal
In short: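 BE3C primary human bronchial epithelium; cpd 24 h; IL-1a by ELISA; bidirectional fit vs DMSO; parallel SRB (0.1% SRB, 10% TCA fix, 560 nm) for cytotoxicity.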

[6] = read-out: Monocyte Chemoattractant Protein-1 (MCP1), CCL2 (gene 6347); test: BSK_3C_MCP1: BioMAP Diversity Plus: 3C Assay for Monocyte Chemoattractant Protein-1 (MCP1) Biomarker Activity (AID 2283017); conditions: primary human endothelial cells (HUVEC); actives raise or lower the signal
In short: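 HUVEC, 3C system; 24 h chemical exposure; MCP-1 by ELISA; bidirectional curve fit vs DMSO baseline.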

[7] = read-out: Monocyte Chemoattractant Protein-1 (MCP1), CCL2 (gene 6347); test: BSK_4H_MCP1: BioMAP Diversity Plus: 4H Assay for Monocyte Chemoattractant Protein-1 (MCP1) Biomarker Activity (AID 2283018); conditions: primary human endothelial cells (HUVEC); actives raise or lower the signal
In short: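 ELISA read-out of MCP-1 from human vascular endothelial primary cells taken at 24 hours after compound exposure. Activity was fitted in both directions relative to DMSO, which served as negative control.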

[8] = read-out: Human Leukocyte Antigen - DR isotype (HLADR), HLA-DRA (gene 3122); test: BSK_3C_HLADR: BioMAP Diversity Plus: 3C Assay for Human Leukocyte Antigen - DR isotype (HLADR) Biomarker Activity (AID 2283019); conditions: primary human endothelial cells (HUVEC); actives raise or lower the signal
In short: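 HUVEC, 3C stimulation, 24 h post-dose; HLA-DR by ELISA; bidirectional curve fit vs DMSO baseline; gain or loss of signal scored.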

[9] = read-out: Interleukin-8 (IL8), CXCL8 (gene 3576); test: BSK_3C_IL8: BioMAP Diversity Plus: 3C Assay for Interleukin-8 (IL8) Biomarker Activity (AID 2283020); conditions: primary human endothelial cells (HUVEC); actives raise or lower the signal
In short: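 ELISA read-out of IL-8 from human umbilical vein endothelium, measured 24 h after chemical dosing. Activity is expressed relative to DMSO negative control, with both increases and decreases fitted.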

[10] = read-out: Monokine induced gamma interferon (MIG), CXCL9 (gene 4283); test: BSK_3C_MIG: BioMAP Diversity Plus: 3C Assay for Monokine induced gamma interferon (MIG) Biomarker Activity (AID 2283021); conditions: primary human endothelial cells (HUVEC); actives raise or lower the signal
In short: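 Read-out is ELISA detection of MIG on human umbilical vein endothelial cells, taken 24 h after dosing. Gain or loss of signal was scored relative to DMSO controls using bidirectional curve fitting.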

[11] = target: human Vitamin D Receptor (VDR), VDR (gene 7421) (UniProt P11473); test: ATG_VDR_TRANS: Attagene TRANS-FACTORIAL HepG2 Assay for human Vitamin D Receptor (VDR) (AID 2283022; active = hit-call score of the fitted dose curve at least 0.9, where 1 is the maximum)
Chain of human Vitamin D Receptor (VDR), VDR (gene 7421) (P11473 whole entry, looked up, the tested form may be a part): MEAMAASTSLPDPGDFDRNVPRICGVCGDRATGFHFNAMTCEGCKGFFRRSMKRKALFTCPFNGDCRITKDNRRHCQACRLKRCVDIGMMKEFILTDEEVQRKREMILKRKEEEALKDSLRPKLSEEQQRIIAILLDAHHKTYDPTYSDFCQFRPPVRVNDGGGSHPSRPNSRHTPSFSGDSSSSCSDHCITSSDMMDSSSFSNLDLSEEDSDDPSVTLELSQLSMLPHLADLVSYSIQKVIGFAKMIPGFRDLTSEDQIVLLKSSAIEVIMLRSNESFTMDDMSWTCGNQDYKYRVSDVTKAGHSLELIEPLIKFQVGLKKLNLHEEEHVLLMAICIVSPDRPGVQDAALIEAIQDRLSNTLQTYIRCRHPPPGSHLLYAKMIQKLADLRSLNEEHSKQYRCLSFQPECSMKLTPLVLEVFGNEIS
In short: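 RT-PCR/capillary electrophoresis read-out of reporter mRNA induction in transiently transfected HepG2; 24 h dosing; chimeric NR-Gal4 (TRANS format); gain-of-signal fit against DMSO baseline.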

[12] = BSK_3C_SRB: Viability Assessment in the BioMAP Diversity Plus: 3C Assay (AID 2283023); conditions: primary human endothelial cells (HUVEC);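 also: fitted both ways against DMSO so a hit may be signal rise or drop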
In short: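 HUVEC, 24 h post-dose; 10% TCA fix, 0.1% SRB stain, A560 nm. Bidirectional curve fit vs DMSO negative control.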

[13] = read-out: Matrix Metallopeptidase 1 (MMP1), MMP1 (gene 4312); test: BSK_BE3C_MMP1: BioMAP Diversity Plus: BE3C Assay for Matrix Metallopeptidase 1 (MMP1) Biomarker Activity (AID 2283024); conditions: primary human bronchial epithelial cells; actives raise or lower the signal
In short: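 Human bronchial epithelial cells (BE3C system) exposed to compound for 24 h; MMP1 then quantified by ELISA. Activity was fitted in both directions relative to DMSO.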

[14] = BSK_3C_Vis: BioMAP Diversity Plus: 3C Assay for Morphology Visualization (AID 2283025); conditions: primary human endothelial cells (HUVEC);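 also: fitted both ways so gain or loss versus DMSO counts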;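 as to AC50: light microscopy image of cell morphology used as background control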
In short: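 Chemicals were added to primary human umbilical vein endothelium, cells were incubated 24 h, and morphology was then visualized by light microscopy. Gain or loss of signal was fitted bidirectionally relative to DMSO.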

[15] = read-out: Pselectin, SELP (gene 6403); test: BSK_4H_Pselectin: BioMAP Diversity Plus: 4H Assay for Pselectin Biomarker Activity (AID 2283026); conditions: primary human endothelial cells (HUVEC); actives raise or lower the signal
In short: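 ELISA read-out of P-selectin on human umbilical vein endothelium after 24 h of dosing. Values derive from bidirectional fitting relative to DMSO. Parallel SRB protein staining flagged overt cytotoxicity.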

[16] = BSK_4H_SRB: Viability Assessment in the BioMAP Diversity Plus: 4H Assay (AID 2283027); conditions: primary human endothelial cells (HUVEC);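 also: cells exposed to compound for 24 h before staining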
In short: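 Human umbilical vein endothelial cells were dosed with chemical and, after 24 h, fixed with 10% TCA, stained with 0.1% sulforhodamine B, and read at 560 nm to give total protein as a cytotoxicity measure. Bidirectional fitting relative to DMSO control.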

[17] = BSK_BE3C_SRB: Viability Assessment in the BioMAP Diversity Plus: BE3C Assay (AID 2283028); conditions: primary human bronchial epithelial cells;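 as to AC50: fitted both ways so AC50 may mark signal gain or loss versus DMSO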
In short: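 Primary human bronchial epithelium; chemical dosing, 24 h; 10% TCA fix, 0.1% SRB stain, A560; bidirectional fit vs DMSO baseline.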

[18] = read-out: Thrombomodulin, THBD (gene 7056); test: BSK_3C_Thrombomodulin: BioMAP Diversity Plus: 3C Assay for Thrombomodulin Biomarker Activity (AID 2283029); conditions: primary human endothelial cells (HUVEC); actives raise or lower the signal
In short: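 Read-out is ELISA of thrombomodulin on human umbilical vein endothelium 24 h after chemical dosing. Gain or loss of signal is scored relative to DMSO. Overt cytotoxicity is checked in parallel cultures by sulforhodamine B staining.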

[19] = read-out: Urokinase-type plasminogen activator receptor (uPAR), PLAUR (gene 5329); test: BSK_4H_uPAR: BioMAP Diversity Plus: 4H Assay for Urokinase-type plasminogen activator receptor (uPAR) Biomarker Activity (AID 2283030); conditions: primary human endothelial cells (HUVEC); actives raise or lower the signal
In short: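 HUVEC, 24 h post-dose; uPAR by ELISA; bidirectional fit vs DMSO baseline.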

[20] = target: human Thyroid Receptor alpha (THRa1), THRA (gene 7067) (UniProt P10827); test: ATG_THRa1_TRANS: Attagene TRANS-FACTORIAL HepG2 Assay for human Thyroid Receptor alpha (THRa1) (AID 2283014; active = hit-call score of the fitted dose curve at least 0.9, where 1 is the maximum)
Chain of human Thyroid Receptor alpha (THRa1), THRA (gene 7067) (P10827 whole entry, looked up, the tested form may be a part): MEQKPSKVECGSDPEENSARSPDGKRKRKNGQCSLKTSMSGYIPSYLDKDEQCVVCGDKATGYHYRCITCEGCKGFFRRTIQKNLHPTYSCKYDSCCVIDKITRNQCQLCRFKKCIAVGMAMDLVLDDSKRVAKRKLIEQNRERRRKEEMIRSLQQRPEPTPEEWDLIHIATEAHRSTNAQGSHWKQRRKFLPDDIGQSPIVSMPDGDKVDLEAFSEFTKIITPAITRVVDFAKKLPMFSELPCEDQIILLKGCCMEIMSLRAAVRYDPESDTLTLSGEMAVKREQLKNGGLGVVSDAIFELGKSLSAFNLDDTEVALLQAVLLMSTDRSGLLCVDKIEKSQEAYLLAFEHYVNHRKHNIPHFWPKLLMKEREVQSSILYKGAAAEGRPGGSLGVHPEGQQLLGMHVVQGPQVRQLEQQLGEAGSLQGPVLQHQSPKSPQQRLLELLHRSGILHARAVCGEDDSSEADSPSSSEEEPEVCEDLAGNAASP
In short: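 Transient HepG2 transfection, NR-Gal4 chimera driving GAL4-UAS reporters; 24 h compound exposure; total RNA, oligo(dT) RT, PCR, fluorescent primer extension, capillary electrophoresis. Upward direction vs DMSO control.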

Measured: AC50

Chain of E-selectin (Homo sapiens) (P16581 whole entry, looked up): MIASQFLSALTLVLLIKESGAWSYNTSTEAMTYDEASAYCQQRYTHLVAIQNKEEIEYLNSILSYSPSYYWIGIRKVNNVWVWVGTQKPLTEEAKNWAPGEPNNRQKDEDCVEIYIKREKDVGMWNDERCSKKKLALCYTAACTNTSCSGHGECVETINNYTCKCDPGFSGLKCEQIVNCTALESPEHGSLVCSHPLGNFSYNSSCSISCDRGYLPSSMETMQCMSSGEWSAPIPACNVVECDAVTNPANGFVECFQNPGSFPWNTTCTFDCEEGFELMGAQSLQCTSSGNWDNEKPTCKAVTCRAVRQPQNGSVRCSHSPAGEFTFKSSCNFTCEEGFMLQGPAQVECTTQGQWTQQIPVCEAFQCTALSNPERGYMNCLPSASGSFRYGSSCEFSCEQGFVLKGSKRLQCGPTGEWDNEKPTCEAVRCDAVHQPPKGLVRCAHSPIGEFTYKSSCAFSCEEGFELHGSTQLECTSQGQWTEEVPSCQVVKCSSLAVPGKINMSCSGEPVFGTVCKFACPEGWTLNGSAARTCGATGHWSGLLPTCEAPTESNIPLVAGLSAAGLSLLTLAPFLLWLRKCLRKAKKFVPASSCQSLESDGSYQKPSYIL

COS(C)(=O)=O
not listed: [20]
inactive: all other assays above

Cc1nccn1-c1ccc(Sc2cccc(C3(C(N)=O)CCOCC3)c2)cc1
active: [5] 10.8 µM | [7] 4.95 µM | [8] 7.74 µM | [9] 11 µM | [11] 38 µM | [12] 9.18 µM | [13] 8.1 µM | [18] 8.22 µM
not listed: [3] | [6]
inactive: all other assays above

COc1cc(C(C)C)c2c(c1)S(=O)(=O)N(COc1cc(=O)n3cccc(OCCN4CCCCC4)c3n1)C2=O
active: [1] 3.78 µM | [4] 6.54 µM | [5] 8.48 µM | [8] 8.31 µM | [15] 5 µM | [17] 8.23 µM | [19] 4.05 µM
not listed: [3] | [10]
inactive: all other assays above

OCC(CO)(CO)CO
not listed: [10] | [13]
inactive: all other assays above

OCc1c[nH]c2ccccc12
inactive: [1] | [2] | [3] | [20] | [5] | [6] | [7] | [9] | [11] | [15] | [16] | [17] | [18] | [19]
active: [3] 9.59 µM | [4] 24.6 µM | [8] 9.29 µM | [12] 11.5 µM | [14] 37.5 µM

CCCCCCCCN(C)C
not listed: [6] | [20]
inactive: all other assays above

CCCCCCCC1CCC(=O)O1 (configuration not stated)
not listed: [10] | [11] | [13] | [20]
inactive: all other assays above

C[Si](C)(C)C(F)(F)C(F)(F)C(F)(F)F
not listed: [6] | [13] | [14]
inactive: all other assays above

O=c1[nH]cnc2c1ncn2[C@H]1CC[C@@H](CO)O1
not listed: [3] | [10] | [11]
inactive: all other assays above

NNC(=O)c1ccncc1
not listed: [3]
inactive: all other assays above

C[C@]12C=CC(=O)C=C1CC[C@H]1[C@@H]3C[C@@H](O)[C@](O)(C(=O)CO)[C@@]3(C)C[C@H](O)[C@@]12F
not listed: [6] | [13]
inactive: all other assays above

OC(O)(C(F)C(O)(O)C(F)(F)F)C(F)(F)F
active: [1] 220 µM and 106 µM | [8] 17.6 µM | [19] 20.5 µM
inactive: [2] | [3] | [4] | [5] | [6] | [7] | [8] | [9] | [10] | [11] | [12] | [13] | [15] | [16] | [17] | [18] | [19]

OCc1ccccc1
active: [2] 5.67 µM | [3] 1.09 µM
inactive: [1] | [2] | [20] | [4] | [5] | [6] | [7] | [8] | [9] | [12] | [14] | [15] | [16] | [17] | [18] | [19]

O=C(Cl)C(F)(F)C(F)(F)C(F)(F)C(=O)Cl
not listed: [10] | [14] | [20]
inactive: all other assays above
